KKLEB cytotox – counter-screen for CF NF-kB inhibitors: cytotoxicity | KKLEB CF airway cells viability, ATPlite luminescence, overnight; stronger effect = lower value; cells stimulated with P. aeruginosa culture filtrate | activity change (cytotoxicity), % at 5 µM | 360,000 compounds, 0.36% hits | AID 602141;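 active = corrected activity change at or below -50% at 5 µM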
C8 TRAIL sens – sensitizes caspase-8 expressing cells to TRAIL. 360,000 compounds, 1% hits. inhibition (viability loss, TRAIL sensitization), % at 10 µM. AID 624354. NB7+C8 cells + TRAIL, ATPlite viability luminescence;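 active = compounds causing at least 50% loss of cell viability in the single-dose screen, relative to plate controls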
HIF-2a block – blocks HIF-2a reporter activity; AID 624352; 360,000 compounds, 0.72% hits; inhibition, % at 18.8 µM; 786-0 RCC cells HIF-2a reporter, luciferase luminescence, overnight;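 active = inhibition of the luminescence signal of 40% or more relative to plate controls, in a single-dose primary screen at 18.75 µM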
CF NFkB inh – blocks PAF-induced NF-kB reporter in cystic fibrosis cells; KKLEB NF-kB-GFP reporter, GFP fluorescence overnight; inhibition, % at 5 µM; 360,000 compounds, 0.86% hits; AID 588850;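 active = at least 50% inhibition at 5 µM, scaled per plate between neutral and stimulator controls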;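 also: PAF is a Pseudomonas aeruginosa culture filtrate used as stimulus; plate controls were PAF-stimulated DMSO wells for no effect and unstimulated DMSO wells for full effect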
PPC-1+TRAIL kill – PPC-1 cancer cell killing with TRAIL present. PPC-1 cells + TRAIL, ATPLite viability luminescence. cell killing (% activity), % at 4 µM or 5 µM. 220,000 compounds, 0.41% hits. AID 1443;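 active = cell killing above 50% in the first pass at 4 µM, then a duplicate retest at 5 µM averaging 50% or more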;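 also: plate controls were cells with TRAIL plus DMSO for no effect and medium-only wells lacking cells for full effect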
hiPSC survival – enhancers of human iPSC single-cell survival | hiPSC single-cell survival, ATPlite luminescence; 100% = ROCK inhibitor wells, 0% = DMSO | survival enhancement, % at 20 µM | 360,000 compounds, 0.044% hits; in the data active = survival enhancement above about 18%;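 also: cells exposed to compounds for 16 hours before the ATP read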
PPC-1 tox – PPC-1 cell cytotoxicity. 1,200 compounds, 50% hits. shares compounds with PPC-1+TRAIL kill. PPC-1 viability, ATPlite luminescence, overnight. cytotoxicity, % at 5 µM;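 active = reconfirmed compounds whose average cytotoxicity reaches 50% or more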;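 also: 0% = DMSO-treated cells and 100% = wells holding medium but no cells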
Numbers without * were called inactive. The list is not random: actives were taken first. Their share in the collection is about 2.2%.

CCC(=O)Nc1cnc(NC(=O)c2cccc(F)c2)cc1C was read as KKLEB cytotox 6, C8 TRAIL sens 3, HIF-2a block -108, CF NFkB inh -1, PPC-1+TRAIL kill -2, hiPSC survival -1 and PPC-1 tox 12.
Screening CN1CCN(C(=S)NC(CC(=O)c2ccccc2)c2ccccc2)CC1 (configuration not stated) returned KKLEB cytotox 7, C8 TRAIL sens -25, HIF-2a block -1, CF NFkB inh 4, PPC-1+TRAIL kill 9 and hiPSC survival 0.
`COc1ccc(NC(=O)c2ccc(-c3nn(C)c(=O)c4ccccc34)cc2)cc1C(N)=O` gave KKLEB cytotox 6, C8 TRAIL sens 18, HIF-2a block -21, CF NFkB inh -20, PPC-1+TRAIL kill 24 and hiPSC survival 1.
CCOC(=O)c1ccc(S(=O)(=O)N2CCN(C3CC(=O)N(c4ccc(OC)cc4)C3=O)CC2)cc1 (configuration not stated) was read as KKLEB cytotox 8, C8 TRAIL sens -6, HIF-2a block 8, CF NFkB inh -5 and hiPSC survival -1.
Screening O=C(/C=C/c1cccc(F)c1)c1ccc(N2CCOCC2)cc1 returned KKLEB cytotox -24, C8 TRAIL sens 25, HIF-2a block -198, CF NFkB inh -6, PPC-1+TRAIL kill 5 and hiPSC survival -1.
For c1ccc(-c2nn3c(Cn4nnc5ccccc54)nnc3s2)nc1 the results were KKLEB cytotox -7, C8 TRAIL sens 17, HIF-2a block -4, CF NFkB inh -2, PPC-1+TRAIL kill 11 and hiPSC survival 7.
O=C(Nc1nc2ccccc2[nH]1)c1cc2ccccc2o1 was read as KKLEB cytotox -10, C8 TRAIL sens 66*, HIF-2a block -165, CF NFkB inh 14, PPC-1+TRAIL kill 68*, hiPSC survival 0 and PPC-1 tox 69*.
O=c1[nH]c2ccccc2nc1C(Cl)c1ccccc1 (configuration not stated) was read as PPC-1+TRAIL kill 1 and PPC-1 tox 4.
For Cc1cccc(/C=C2/Sc3ccc(C(=O)NCCN4CCCC4)cc3NC2=O)c1 the results were KKLEB cytotox -19, C8 TRAIL sens 22, HIF-2a block 5, CF NFkB inh 14 and hiPSC survival 0.
Screening Cc1cccc2c(C(=O)O)cc(-c3cccnc3)nc12 returned KKLEB cytotox 3, C8 TRAIL sens 2, HIF-2a block 18, CF NFkB inh 2, PPC-1+TRAIL kill -14, hiPSC survival -1 and PPC-1 tox -3.
COc1ccc2nc(-c3ccc(Cl)cc3)cc(C(=O)O)c2c1 was read as KKLEB cytotox 0, C8 TRAIL sens 4, HIF-2a block -63, CF NFkB inh 11, PPC-1+TRAIL kill 9 and hiPSC survival -1.
O=C(NCCC(=O)N1CCN(c2ccccn2)CC1)c1ccc(Br)cc1 was read as KKLEB cytotox 3, C8 TRAIL sens -2, HIF-2a block 4, CF NFkB inh 5 and hiPSC survival 0.
Screening Cc1cc2nc(-c3ccc(SCC(=O)N4CCN(C(=O)c5ccco5)CC4)nc3)[nH]c2cc1C returned KKLEB cytotox -27, C8 TRAIL sens 74*, HIF-2a block -218, CF NFkB inh -4, PPC-1+TRAIL kill 65*, hiPSC survival -4 and PPC-1 tox 63*.
`COc1ccc(CCNC(=O)C2CCCN(S(=O)(=O)c3cccc4nonc34)C2)cc1OC` (configuration not stated) gave KKLEB cytotox -3, C8 TRAIL sens -2, HIF-2a block -2, CF NFkB inh 4, PPC-1+TRAIL kill -16, hiPSC survival -1 and PPC-1 tox -7.
For Cc1cc(/C=N/NC(=O)c2cccc(N(C)C)c2)c(C)n1-c1cc(C(=O)O)cc(C(=O)O)c1 the results were KKLEB cytotox 5, C8 TRAIL sens -3, HIF-2a block -41, CF NFkB inh -4, PPC-1+TRAIL kill 2 and hiPSC survival 3.
For O=C(O)c1ccc(N/N=C/c2cc3cc4c(cc3nc2Cl)OCCO4)cc1 the results were KKLEB cytotox -38, C8 TRAIL sens 93*, HIF-2a block -67, CF NFkB inh 30, PPC-1+TRAIL kill 88*, hiPSC survival 0 and PPC-1 tox 91*.
